# Measurements reported in ChEMBL document CHEMBL3988442, “University of Dundee, Small-Polar-MMV Screening Library” (2021).
# The campaign covered roughly 66,000 compounds. About 960 (1.5%) showed an effect of 50% or more. The sample holds strong results, similar compounds and a random draw of the others, so the mix is not that of the screen.
# Tested on: Trypanosoma brucei
# Assay: Trypanosoma brucei 72 hour study
# Format: functional, organism-based
# Set-up: scale not given: in the data most compounds retested in dose-response had high values
compound,measurement,setting,value
CC(=O)N1CCC(c2n[nH]cc2-c2ccnc(N)c2)C1 (stereo not given),Percent Effect,"30.3 µM, […]",-2.575%
CCCc1cncnc1N1CCC(NCCc2ccc(O)cc2)CC1,Percent Effect,"30 µM, 30.03 µM",-6.649%
Cc1ccsc1C(=O)N1CCC2(CC(C(=O)N(C)C(C)C)=NO2)C1 (stereo not given),Percent Effect,"30 µM, 30.03 µM",-54.71%
Cc1cc(C(F)(F)F)nn1CC(C)C(=O)Nc1ccccn1 (stereo not given),Percent Effect,"30.3 µM, […]",13.6%
CC(C)Oc1ncc(C(=O)N2CCC(CC(N)=O)CC2)cc1Cl,Percent Effect,"30.3 µM, […]",-51.28%
CCCc1cc(=O)[nH]c(-n2nc(-c3cccs3)cc2N)n1,Percent Effect,"30 µM, 30.03 µM",-29.48%
CN(C)C[C@]12COC[C@H]1CN(Cc1ccc3c(c1)OCO3)C2.O=C(O)C(F)(F)F.O=C(O)C(F)(F)F,Percent Effect,"30.3 µM, […]",5.402%
Cc1ccc(-n2cc(CN3CCOCC(CN(C)C)C3)cn2)cc1C (stereo not given),Percent Effect,"30.3 µM, […]",98.04%
Fc1ccc(N2CCCN(c3ccc(Cn4ccnc4)cn3)CC2)cc1,Percent Effect,"30 µM, 30.03 µM",-16.3%
Cc1cc(NC(C)c2n[nH]c(C)n2)n2nc(C)c(C)c2n1 (stereo not given),Percent Effect,"30 µM, 30.03 µM",-65.68%
CCCC(=O)N(CCN1CCOCC1)c1nc2c(OC)ccc(C)c2s1.Cl,Percent Effect,"30.3 µM, […]",13.57%
CC(C)(C)OC(=O)NCCc1csc(N2CCCC2)n1,Percent Effect,"30 µM, 30.03 µM",63.65%
CC(C)Nc1ccnc(N2Cc3cnc(C(C)(C)C)nc3C2)n1,Percent Effect,"30 µM, 30.03 µM",-43.35%
Cc1cc(NCCN)nc2ccccc12.O=[N+]([O-])O,Percent Effect,"30.3 µM, […]",-46.24%
COc1ccc(OCCc2cc(C3CNCCO3)nn2C)cc1 (stereo not given),Percent Effect,"30.3 µM, […]",1.828%
CC1(C(=O)N2CCOCC2)CNCCO1.Cl (stereo not given),Percent Effect,"30.3 µM, […]",-3.709%
COc1ccc2c(c1)c(-c1nc(N(C)C)ncc1CN)cn2C,Percent Effect,"30.3 µM, […]",100.6%
O=C1NCC2(CCCN(CCc3ccccc3)C2)Oc2ccccc21 (stereo not given),Percent Effect,"30.3 µM, […]",-38.35%
Cc1ccc(OCc2nnc(SCC3CCCN(C)C3)o2)cc1 (stereo not given),Percent Effect,"30.3 µM, […]",-4.572%
CCCN(CCC)c1ncc(S(=O)(=O)c2ccccc2)c(N)n1,Percent Effect,"30.3 µM, […]",81.44%
Cc1nc(C2(O)CCCNCC2)sc1CCOc1ccccc1.Cl (stereo not given),Percent Effect,"30.3 µM, […]",41.97%
Cc1sc2c(C3CCNCC3)nc(Nc3cccc(F)c3)n2c1C.Cl,Percent Effect,"30.3 µM, […]",99.26%
CCN(Cc1nc2c(cnn2C)c(=O)[nH]1)c1cc(C)cc(C)c1,Percent Effect,10 µM,-28.14%
same,Percent Effect,"30.3 µM, […]",-21.13%
N#Cc1ccc(N2CCCC3(CCN(c4cncnc4)C3=O)C2)nc1.O=C(O)C(F)(F)F (stereo not given),Percent Effect,"30.3 µM, […]",-13.65%
Cl.O=C(Nc1cc(C(F)(F)F)c[nH]c1=O)C1CCCCN1 (stereo not given),Percent Effect,"30 µM, 30.03 µM",4.306%
Cc1ccccc1CC(=O)NCCNc1nccc(C(F)(F)F)n1,Percent Effect,"30 µM, 30.03 µM",-20.25%
Cc1ccccc1NC(=O)CCNC(=O)c1ccoc1,Percent Effect,"30 µM, 30.03 µM",-20.37%
CNc1ccnc(NCCC(=O)Nc2ccccc2C)n1,Percent Effect,"30 µM, 30.03 µM",51.25%
CNc1ccnc(NCCC(=O)Nc2ccccc2OC)n1,Percent Effect,"30 µM, 30.03 µM",54.56%
COc1ccccc1NC(=O)CCNC(=O)c1ccoc1,Percent Effect,"30 µM, 30.03 µM",-15.64%
CNc1ccnc(NCC(=O)Nc2cc(C)ccc2OC)n1,Percent Effect,"30 µM, 30.03 µM",42.18%
CN(C)C(=O)[C@H]1C[C@H]2[C@H](CCN2Cc2ccc3c(c2)OCO3)O1.O=C(O)C(F)(F)F,Percent Effect,"30 µM, 30.03 µM",17.59%
Cl.N#Cc1ccc(CNCC2(c3ccccc3)CCOCC2)cc1,Percent Effect,"30.3 µM, […]",24.88%
Cc1cccc(C(=O)N2CC[C@]3(C[C@H](OCc4ccccn4)CO3)C2)c1.O=C(O)C(F)(F)F,Percent Effect,"30.3 µM, […]",-74.39%
O=C(NCc1ccccn1)[C@]12COC[C@H]1CN(Cc1ccccc1F)C2.O=C(O)C(F)(F)F.O=C(O)C(F)(F)F,Percent Effect,"30.3 µM, […]",-30.47%
Cc1nc(CN2CC3(CCN(c4ncccn4)C3)CC2=O)cs1.O=C(O)C(F)(F)F (stereo not given),Percent Effect,"30 µM, 30.03 µM",-28.21%
COCCNC(=O)CCn1ncc2c(Cl)cccc21,Percent Effect,"30.3 µM, […]",-10.63%
CN1CCN(c2ccccc2NC(=O)NCCc2ccccc2)CC1,Percent Effect,"30.3 µM, […]",100.1%
CN1CCN(c2ccccc2NC(=O)NCCc2ccc(O)cc2)CC1,Percent Effect,"30.3 µM, […]",8.397%
CN1CCN(c2ccccc2NC(=O)NCC[S+](C)[O-])CC1 (stereo not given),Percent Effect,"30.3 µM, […]",11.12%
O=C(O)C(F)(F)F.O=C1[C@@H]2CCN(Cc3ccoc3)C[C@@H]2OCCN1c1ccccc1,Percent Effect,"30 µM, 30.03 µM",19.86%
CC(C)Oc1ccc(CSc2nnc(CN3CCCC3=O)o2)cc1,Percent Effect,"30 µM, 30.03 µM",72.7%
O=C1CCCN1Cc1nnc(SCc2ccc3c(c2)CCC3)o1,Percent Effect,"30 µM, 30.03 µM",47.68%
CC(C)c1cccc(CSc2nnc(CN3CCCC3=O)o2)n1,Percent Effect,"30 µM, 30.03 µM",-4.842%
O=C(Cc1ccccn1)N1CC[C@]2(C[C@@H](Oc3ncccc3F)CO2)C1.O=C(O)C(F)(F)F.O=C(O)C(F)(F)F,Percent Effect,"30 µM, 30.03 µM",-12.46%
CN(CCCn1cnc2c(N)ncnc21)Cc1ccccc1,Percent Effect,"30 µM, 30.03 µM",-6.688%
CNC(=O)c1cc2c(nc1N(C)C)CCN(c1ncc(F)cn1)CC2.O=C(O)C(F)(F)F,Percent Effect,"30.3 µM, […]",-8.544%
OCC1CCCN1c1cc(NCCc2ccsc2)ncn1 (stereo not given),Percent Effect,"30 µM, 30.03 µM",6.798%
Cc1cc(NC(=O)NCCO)nn1-c1ccc(Cl)cc1Cl,Percent Effect,"30 µM, 30.03 µM",-0.9538%
O=C(CN1C(=O)CC2(CCCC2)C1=O)NCCc1nccs1,Percent Effect,"30 µM, 30.03 µM",-3.261%
CN(Cc1ccncc1)CC1CCCN(CCc2ccc(Cl)cc2)C1 (stereo not given),Percent Effect,"30 µM, 30.03 µM",15.49%
Cc1nc[nH]c1CN(C)CC1CCCN(CCc2ccc(Cl)cc2)C1 (stereo not given),Percent Effect,"30 µM, 30.03 µM",61.25%
CN(Cc1cnc(N)nc1)CC1CCCN(CCc2ccc(Cl)cc2)C1 (stereo not given),Percent Effect,"30 µM, 30.03 µM",-6.233%
CN(Cc1cccc(O)c1)CC1CCCN(CCc2ccc(Cl)cc2)C1 (stereo not given),Percent Effect,"30 µM, 30.03 µM",55.85%
COc1ccc(CCN2CCCC(CN(C)Cc3[nH]cnc3C)C2)cc1 (stereo not given),Percent Effect,"30 µM, 30.03 µM",11.78%
CN(Cc1ccccc1O)CC1CCCN(CCc2ccc(Cl)cc2)C1 (stereo not given),Percent Effect,"30 µM, 30.03 µM",6.545%
Cc1ccc(NC(C)(C)c2nnnn2-c2ccc(Cl)cc2)c(C)c1,Percent Effect,"30 µM, 30.03 µM",-23.29%
Cc1nc2cc(C3CCN(Cc4ccccc4F)C3)nn2c(O)c1C (stereo not given),Percent Effect,"30.3 µM, […]",14.24%
Cc1nnc([C@H]2C[C@@H]3CCN(Cc4ccc(C)o4)C[C@H]3O2)[nH]1.O=C(O)C(F)(F)F,Percent Effect,"30 µM, 30.03 µM",-11.08%
